Bioassay records from PubChem BioAssay.
In the library only some 7.5% were active in any assay of this set; here they are far more common.
FLuc counter: counter-screen for miR-21 project: firefly luciferase inhibitors or activators; 360,000 tested, 6.9% active; Potency, µM (top dose mostly 57.5 µM), inactives show at the highest dose activity change, negative = inhibition, usual class: inhibitors; P08659; AID 588342; purified FLuc, Km substrates, luminescence inhibition;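 further: plate controls were vehicle for no effect and reference inhibitor for full effect; nearly all actives have a fitted effect of over 55% in size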
Target sequence (P08659 whole entry, looked up): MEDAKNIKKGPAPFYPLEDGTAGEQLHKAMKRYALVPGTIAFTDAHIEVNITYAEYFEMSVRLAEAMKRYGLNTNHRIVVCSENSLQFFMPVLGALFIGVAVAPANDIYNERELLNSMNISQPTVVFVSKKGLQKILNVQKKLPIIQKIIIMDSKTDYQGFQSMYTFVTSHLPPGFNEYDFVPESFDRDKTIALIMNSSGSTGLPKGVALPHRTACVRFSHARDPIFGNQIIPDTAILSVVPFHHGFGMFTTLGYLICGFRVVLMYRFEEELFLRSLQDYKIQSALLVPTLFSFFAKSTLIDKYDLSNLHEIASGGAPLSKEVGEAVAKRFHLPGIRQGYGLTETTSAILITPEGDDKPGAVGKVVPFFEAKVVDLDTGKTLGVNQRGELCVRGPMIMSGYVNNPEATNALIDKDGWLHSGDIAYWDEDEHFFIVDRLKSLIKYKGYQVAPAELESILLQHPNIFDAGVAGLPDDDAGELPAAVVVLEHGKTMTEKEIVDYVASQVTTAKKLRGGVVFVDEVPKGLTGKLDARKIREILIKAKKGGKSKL
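Biochemical qHTS of compounds, final roughly 60 µM downward over six points, against 10 nM purified firefly luciferase using Km concentrations of substrates (10 uM D-luciferin, 10 uM ATP) in Tris acetate pH 7.5 buffer; luminescence output.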
Rab9 promoter act: Rab9 promoter activation. Huh7 Rab9 promoter-luciferase reporter, luminescence, 24 h. Potency, µM (series often up to 9.22 µM), for inactives: top-dose activation, negative = inhibition, usual class: activators. 320,000 tested, 2.8% active; further: % of control where 0% means no effect; nearly all actives have a fitted effect of over 60% in size
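Rab9 promoter-driven luciferase in stably transfected Huh7 cells; 1500 cells/well rested 2 h, exposed to compound in DMSO for 24 h at 37 °C, 5% CO2. Luminescence read 10 min after adding luciferase reagent at ambient temperature.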
NPC1 prom act: NPC1 promoter activation; 320,000 tested, 2.4% active; Potency, µM (series often up to 9.22 µM), for the others: top-dose activation, usual class: activators; Huh7 NPC1 promoter luciferase reporter, 24 h; further: % of control where 0% means no effect; nearly all actives have a fitted effect of over 60% in size
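NPC1 promoter–luciferase Huh7 cells; 24 h compound; luminescence.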
ELG1 genotoxic: induces genotoxicity in HEK293T cells with luciferase-tagged ELG1 | 330,000 tested, 1.3% active | Potency, µM (doses to about 46 µM), for the others: at the highest dose activity change, positive = activation, actives largely listed as activators | HEK293T ELG1-luciferase reporter, luminescence, 16 h; further: % of control where 0% means no effect; nearly all actives have a fitted effect of over 60% in size
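HEK293T cells expressing luciferase-tagged ELG1 were treated with compound or DMSO for 16 hr at 37°C. Luciferase activity was then read after 30 min with ONE-Glo at room temperature; rising signal flags genetic stress.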
SMN2 splice enh: increases expression of the SMN2 splice variant; HEK293 SMN2-luciferase splicing reporter, luminescence, 30-36 h; Potency, µM (titrated, usually from 46.1 µM), for the others: at the highest dose activity change, positive = activation, usual class: activators; 210,000 tested, 2.8% active; AID 1458; further: % of control where 0% means no effect; nearly all actives have a fitted effect of over 55% in size
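HEK293 cells carry an SMN2 […]–luciferase reporter in which exon 7 inclusion puts luciferase in frame. Cells were plated 10-12 h before compound addition, then incubated 30-36 h at 37C. ONE-Glo luminescence was read; sodium butyrate at 4.5 mM final served as control.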
Starred values were filed as active, the others as inactive; ? = inconclusive; · = no result given; [ ] = dose if it differs, or a comment. The call rests on the fitted dose curve; in most records, active means well fitted curve in the direction sought with a large enough effect; inconclusive means small, poorly fitted or top-dose-only effect, or another doubt; inactive means no such curve, though single readings can be large; an effect the other way counts as inactive or inconclusive. Potency means the concentration at half of the fitted maximal effect.

SMILES	FLuc counter	Rab9 promoter act	NPC1 prom act	ELG1 genotoxic	SMN2 splice enh
COc1ccc2c(c1)C(=NNc1ccc(C(=O)O)cc1)c1cc(OC)ccc1-2	6µM*	7%	2%	2%	·
COc1ccc(C2=NOC(C(=O)N3CCCc4ccccc43)C2)cc1 (stereo not given)	13µM*	8%	4%	-1%	0%
Cc1ccc(-c2ccc(SCC(=O)Nc3ccc4c(c3)OCCO4)nn2)cc1	1.9µM*	16%	18%	11%	23%
CC1CCCN(C(=O)c2ccc(NS(=O)(=O)c3ccc4[nH]c(=O)[nH]c4c3)cc2)C1 (stereo not given)	-1%	-8%	-2%	2%	·
CC1=CC2=NC(=O)/C(=C\c3ccc(-c4cccc(Cl)c4)o3)C(=N)N2O1	2%	-7%	-19%	7%	-5%[1.84 µM]
O=S(=O)(Cc1noc(-c2ccccc2Cl)n1)c1ccccn1	11µM*	1.4µM*	1.6µM*	?	·
CSc1nnc(-c2ccc([N+](=O)[O-])cc2)o1	-3%	12%	-4%	10%	·
NC(=O)COC(=O)c1ccc2noc(-c3ccccc3)c2c1	-9%	29%	4µM*	14%	·
CC(C)c1ccc(-c2noc(SCC(=O)N(C)c3ccc(F)cc3)n2)cc1	6µM*	·	·	·	·
COc1ccc(-c2nc3cc([N+](=O)[O-])ccc3o2)cc1	0.48µM*	1.6µM*	2.5µM*	?	·
O=C(NC12CC3CC(CC(C3)C1)C2)c1ccc(-c2ccc(Br)cc2)o1	4.8µM*	?	?	?	16µM*
COc1cc(OC)cc(-c2c(C#Cc3ccsc3)c3cc(-c4cccc5[nH]cc(C=O)c45)ccc3n2C)c1	·	·	·	-1%	·
Cc1ccc(-c2nc(-c3cc4cccc(OCc5cccc(C)c5)c4oc3=O)no2)cc1	0%	·	·	·	6%
CC(=O)Nc1ccc(CC(=O)NCCC(c2ccccc2)c2ccccc2)cc1	-1%	-5%	-3%	-29%	·
Cc1cc(OCC(=O)NCCCN2CCOCC2)c2c(C)c(C)c(=O)oc2c1	-2%	0%	1%	5%	·
CCCC(=O)Nc1cc(-c2nc3cccnc3s2)ccc1C	9.5µM*	·	·	·	·
Cc1ccc(NC(=O)Nc2cccn(Cc3c(F)cccc3Cl)c2=O)cc1	7.6µM*	19%	19%	7%	-5%
CC(C)(C)c1ccc(-c2cc(C(=O)NNC(=O)Nc3ccccc3)c3ccccc3n2)cc1	0.48µM*	21%	?	?	14µM*
CC(=O)NC1Sc2ccccc2N=C1c1ccccc1 (stereo not given)	12µM*	?	?	13µM*	?
COc1ccc(-c2cc(C(=O)OCC(=O)c3c(N)n(C)c(=O)n(C)c3=O)c3ccccc3n2)cc1	7.6µM*	14%	-1%	2%	-5%
O=C(O)/C=C\C(=O)Nc1ccc2c(c1)C(=O)c1cc(F)ccc1-2	·	·	·	·	-7%[9.22 µM]
CCN(CC)c1ccc(NC(=O)CCCOc2cccc(C)c2)cc1	1%	-3%	-1%	-9%	-8%
COc1ccccc1CC(=O)Nc1ccc(S(=O)(=O)N2CC(C)CC(C)C2)cc1 (stereo not given)	7%	5%	0%	-1%	·
COc1ccc(C(=O)Nc2ccc3ccccc3n2)cc1OC	13µM*	2.8µM*	2.8µM*	?	·
Nc1nc2ccc(N3CCOCC3)cc2s1	11µM*	2.8µM*	?	8.2µM*	16µM*
SMILES	FLuc counter	Rab9 promoter act	NPC1 prom act	ELG1 genotoxic	SMN2 splice enh
Nc1nn(-c2ccccc2)c2ccc([N+](=O)[O-])cc12	17µM*	-1%	12%	11%	·
COc1ccc(C)c2sc(=NC(=O)c3cccc(N4C(=O)CCC4=O)c3)n(C)c12	6.7µM*	?	?	?	·
O=C(OCC(=O)N1CCC(Cc2ccccc2)CC1)c1ccccc1F	4.3µM*	2%	1%	3%	·
Cc1ccc(C(=O)Nc2ccc3c(c2)OCCO3)o1	3µM*	?	?	3.3µM*	·
COC(=O)CNC(=O)[C@@]1(C)C=C[C@@H](Cc2ccccc2)N1C(C)=O	·	·	·	·	14µM*
O=[N+]([O-])c1ccc2cn(-c3ccccc3)nc2c1	9.5µM*	2µM*	?	?	18µM*
CCCNc1ncnc2c1cnn2-c1ccc(OC)cc1	5.4µM*	0.4µM*	0.5µM*	2%	-3%
Nc1nnc(-c2ccc(Cl)cc2Cl)s1	12µM*	?	25%	?	·
C=CCn1c(=NC(=O)c2cccc(N3C(=O)CCC3=O)c2)sc2cccc(OC)c21	?	-3%	1%	-8%	·
COc1ccc(C(=O)n2nc(C)cc2Nc2ccccc2)cc1	11µM*	27%	15%	23µM*	0%
O=C(Nc1ccccc1)N1CCN(CCc2ccccc2)CC1	-2%	-1%	-1%	3%	7%
Cc1c(CC(=O)N2CCC(C(N)=O)CC2)c(=O)oc2cc3c(cc12)CCC1(CCCCC1)O3	19µM*	-6%	6%	-5%	·
C/C(CC(=O)Nc1ccc(N(C)C)cc1)=N\NC(=O)c1ccc([N+](=O)[O-])cc1Cl	-2%	11%	-4%	-3%	9%
O=C(O)c1ccc2c(c1)C(=O)N([C@H](Cc1ccc(-c3ccccc3)cc1)C(=O)O)C2=O	-6%	0%	-2%	·	·
Oc1ccccc1/C=N/NC(=S)NC1CC2C=CC1C2 (stereo not given)	13µM*	?	?	?	·
c1ccc(COc2ccc(OCCCCN3CCCC3)cc2)cc1	12µM*	2.5µM*	2.2µM*	?	·
Cn1c(N)c(C(=O)COC(=O)c2ccccc2C(=O)c2ccc(Cl)cc2)c(=O)n(C)c1=O	·	·	·	0%	·
CCc1ccc(NC(=O)Cn2c(=O)n(Cc3nc(C)no3)c(=O)c3cc4c(cc32)OCO4)cc1	7%	·	·	·	·
COC(=O)Cc1c(C)c2ccc(O)c(CNCc3ccc(OC)c(OC)c3)c2oc1=O	-1%	-6%[1.84 µM]	1%	-2%	·
O=C(Nc1ccc2oc(-c3cc(Br)ccc3Cl)nc2c1)c1ccc2ccccc2c1	-8%	·	·	·	-6%
CCOC(=O)c1ccc(Nc2nc3ccccc3nc2NS(=O)(=O)c2ccc(Cl)cc2)cc1	?	·	·	·	-9%
O=c1c2ccc([N+](=O)[O-])cc2ncn1Cc1ccccc1C(F)(F)F	-1%	-2%	-3%	0%	6%
CCOc1ccc(C2C(=O)N(C3CCCCCC3)CC(=O)N2CCC2=CCCCC2)cc1OC (stereo not given)	-6%	·	·	·	·
O=C(O)CSc1ncnc2scc(-c3ccccc3)c12	-2%	-7%	1%	-7%	·
CCOc1ccc2nc(N3CCCC(C(=O)NCCc4ccc(OC)cc4OC)C3)sc2c1 (stereo not given)	?	·	·	·	14µM*
SMILES	FLuc counter	Rab9 promoter act	NPC1 prom act	ELG1 genotoxic	SMN2 splice enh
COc1ccc(Cl)cc1Nc1nnc(-c2ccncc2)s1	-2%	1%	2%	5%	·
Clc1ccc(COn2nnc3ccccc32)c(Cl)c1	3.8µM*	·	·	·	?
Cc1cccc(N(CC(=O)NCc2ccc(F)cc2)C(=O)c2csnn2)c1C	-1%	-8%	0%	-2%	·
CC(=O)Nc1ccc2c(c1)OCCOCCOc1cc(NC(C)=O)ccc1OCCO2	5%	8%	0%	-6%	·
O=C(Cc1cccs1)N1CCN=C1SCc1cccc(F)c1	1%	-3%	-5%	-1%	·
Cc1ccc(-c2cc3nc(-c4ccccc4)cc(N)n3n2)cc1	?	1.8µM*	?	?	7.1µM*
